# Experimental data: paper PMC7862700, “An all-to-all approach to the identification of sequence-specific readers for epigenetic DNA modifications on cytosine”
# How the values were obtained:
# Experiment in all cases: DAPPL (digital affinity profiling via proximity ligation, sequencing); 10 mM Tris-HCl pH 7.5, 50 mM NaCl, 1 mM DTT, 4% glycerol, room temperature, 30 min; GST-TFs on glutathione beads, 16-mer random dsDNA library, 0.1% formaldehyde crosslink after washing; high values mean tight binding
# FEV = target: T1, FEV (Homo sapiens, UniProt Q99581 1-238); details: protein: recombinant; tags: N-terminal GST; dsDNA, one strand shown
# T1 sequence: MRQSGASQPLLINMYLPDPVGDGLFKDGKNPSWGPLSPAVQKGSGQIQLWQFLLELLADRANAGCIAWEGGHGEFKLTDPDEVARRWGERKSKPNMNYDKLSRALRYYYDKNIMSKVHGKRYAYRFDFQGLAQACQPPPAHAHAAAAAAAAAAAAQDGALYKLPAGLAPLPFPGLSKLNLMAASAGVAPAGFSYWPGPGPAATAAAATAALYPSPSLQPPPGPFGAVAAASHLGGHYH
# Procedure, shortened: (§1)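 Each value of binding signal is a hexamer's read frequency for a factor divided by the same hexamer's frequency in the tag-only sample. Barcoded, bead-captured GST fusions of human transcription factors made in yeast were pooled with that sample and incubated with 200 nmole of a random double-stranded 16-mer DNA library in Tris/NaCl/DTT/glycerol buffer at room temperature for 30 min. Washing, 0.1% formaldehyde crosslinking, proximity ligation, PCR and Illumina NextSeq500 sequencing followed.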
# ETV5 = ETV5 (Homo sapiens, UniProt P41161 1-510); details: protein: recombinant; tags: N-terminal GST; dsDNA, one strand shown
# Chain of ETV5 (P41161 whole entry): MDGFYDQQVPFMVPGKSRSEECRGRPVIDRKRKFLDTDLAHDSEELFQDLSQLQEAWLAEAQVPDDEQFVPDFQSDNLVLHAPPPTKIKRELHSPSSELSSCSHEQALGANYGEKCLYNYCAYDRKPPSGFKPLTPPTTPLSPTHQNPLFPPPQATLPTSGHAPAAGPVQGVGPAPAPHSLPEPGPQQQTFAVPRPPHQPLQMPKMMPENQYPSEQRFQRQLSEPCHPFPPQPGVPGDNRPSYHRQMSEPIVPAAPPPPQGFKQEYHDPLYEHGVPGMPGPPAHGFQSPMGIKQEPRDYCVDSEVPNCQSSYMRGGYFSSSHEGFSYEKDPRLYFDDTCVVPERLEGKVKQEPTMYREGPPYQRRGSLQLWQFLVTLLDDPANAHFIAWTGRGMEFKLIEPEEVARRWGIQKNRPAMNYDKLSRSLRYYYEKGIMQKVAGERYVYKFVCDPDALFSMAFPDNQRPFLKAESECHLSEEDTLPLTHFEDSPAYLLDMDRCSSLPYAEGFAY
# Procedure, shortened: as §1
# HSF1 = HSF1 (Homo sapiens, UniProt Q00613 1-529); details: protein: recombinant; tags: N-terminal GST; chain copies: 3; dsDNA, one strand shown
# Chain of HSF1 (Q00613 whole entry): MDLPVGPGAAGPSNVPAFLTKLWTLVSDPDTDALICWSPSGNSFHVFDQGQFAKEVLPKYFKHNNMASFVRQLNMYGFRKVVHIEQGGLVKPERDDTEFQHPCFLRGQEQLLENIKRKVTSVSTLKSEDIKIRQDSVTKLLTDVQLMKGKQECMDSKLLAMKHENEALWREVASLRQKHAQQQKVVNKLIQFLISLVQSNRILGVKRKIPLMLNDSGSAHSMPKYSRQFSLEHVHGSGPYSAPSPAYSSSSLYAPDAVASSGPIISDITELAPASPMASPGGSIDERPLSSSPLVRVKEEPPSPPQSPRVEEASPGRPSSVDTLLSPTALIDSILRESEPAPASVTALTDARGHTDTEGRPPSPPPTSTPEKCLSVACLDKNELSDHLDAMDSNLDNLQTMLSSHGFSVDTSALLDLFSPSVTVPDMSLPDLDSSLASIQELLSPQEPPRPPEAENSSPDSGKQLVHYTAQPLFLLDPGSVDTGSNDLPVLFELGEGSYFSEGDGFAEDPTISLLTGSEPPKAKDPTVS
# Procedure, shortened: as §1
# SPIC = target: T2, SPIC (Homo sapiens, UniProt Q8N5J4 1-248); details: protein: recombinant; tags: N-terminal GST; dsDNA, one strand shown
# T2 sequence: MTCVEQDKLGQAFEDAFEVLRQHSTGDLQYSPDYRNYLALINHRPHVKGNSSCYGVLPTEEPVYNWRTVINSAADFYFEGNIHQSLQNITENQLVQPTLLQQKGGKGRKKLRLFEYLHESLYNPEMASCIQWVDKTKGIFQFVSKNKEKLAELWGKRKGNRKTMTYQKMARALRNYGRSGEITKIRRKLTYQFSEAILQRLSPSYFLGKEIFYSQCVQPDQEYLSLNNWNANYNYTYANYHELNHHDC
# Procedure, shortened: as §1
# ELF4 = ELF4 (Homo sapiens, UniProt Q99607 1-663); details: protein: recombinant; tags: N-terminal GST; dsDNA, one strand shown
# Chain of ELF4 (Q99607 whole entry): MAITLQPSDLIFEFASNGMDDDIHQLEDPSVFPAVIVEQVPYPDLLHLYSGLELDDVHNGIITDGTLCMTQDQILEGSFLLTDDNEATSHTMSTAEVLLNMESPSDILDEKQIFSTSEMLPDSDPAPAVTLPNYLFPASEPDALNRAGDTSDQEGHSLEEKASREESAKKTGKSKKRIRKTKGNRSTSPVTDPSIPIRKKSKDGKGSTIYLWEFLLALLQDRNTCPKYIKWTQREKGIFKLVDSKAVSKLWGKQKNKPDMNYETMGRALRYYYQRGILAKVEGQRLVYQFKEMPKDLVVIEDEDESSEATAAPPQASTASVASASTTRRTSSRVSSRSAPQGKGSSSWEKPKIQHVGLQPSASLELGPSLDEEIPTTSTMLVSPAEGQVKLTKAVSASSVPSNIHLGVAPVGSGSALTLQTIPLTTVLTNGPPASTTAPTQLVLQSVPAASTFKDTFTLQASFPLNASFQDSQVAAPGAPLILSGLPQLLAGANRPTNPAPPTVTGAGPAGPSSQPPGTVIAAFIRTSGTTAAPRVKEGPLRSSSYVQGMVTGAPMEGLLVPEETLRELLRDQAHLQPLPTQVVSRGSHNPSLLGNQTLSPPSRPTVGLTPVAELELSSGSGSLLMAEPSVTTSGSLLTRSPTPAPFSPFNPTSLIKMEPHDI
# Procedure, shortened: as §1
# ELK4 = target: T3, ELK4 (Homo sapiens, UniProt P28324-2 1-405); details: protein: recombinant; tags: N-terminal GST; dsDNA, one strand shown
# T3 sequence: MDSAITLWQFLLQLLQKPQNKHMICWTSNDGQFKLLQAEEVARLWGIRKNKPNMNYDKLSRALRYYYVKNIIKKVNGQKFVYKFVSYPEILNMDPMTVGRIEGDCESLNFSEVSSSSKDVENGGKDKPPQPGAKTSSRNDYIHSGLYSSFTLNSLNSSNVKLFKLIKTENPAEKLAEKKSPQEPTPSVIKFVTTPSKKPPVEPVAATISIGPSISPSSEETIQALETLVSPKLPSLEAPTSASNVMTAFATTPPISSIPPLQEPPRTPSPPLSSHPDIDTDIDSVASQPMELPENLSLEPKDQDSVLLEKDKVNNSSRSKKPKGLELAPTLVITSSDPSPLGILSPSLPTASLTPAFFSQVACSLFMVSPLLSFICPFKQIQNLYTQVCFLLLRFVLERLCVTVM
# Procedure, shortened: as §1
# ETV2 = target: T4, ETV2 (Homo sapiens, UniProt O00321 1-342); details: protein: recombinant; tags: N-terminal GST; dsDNA, one strand shown
# T4 sequence: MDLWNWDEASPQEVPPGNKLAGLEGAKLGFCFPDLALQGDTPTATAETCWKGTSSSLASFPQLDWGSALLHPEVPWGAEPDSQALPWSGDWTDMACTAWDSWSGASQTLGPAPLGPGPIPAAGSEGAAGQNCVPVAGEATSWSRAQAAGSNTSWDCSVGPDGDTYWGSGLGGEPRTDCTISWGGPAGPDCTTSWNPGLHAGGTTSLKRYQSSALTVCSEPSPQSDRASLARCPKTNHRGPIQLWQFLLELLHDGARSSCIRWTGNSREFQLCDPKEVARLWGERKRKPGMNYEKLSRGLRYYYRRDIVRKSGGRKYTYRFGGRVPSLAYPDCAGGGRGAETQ
# Procedure, shortened: as §1
# ELF3 = target: T5, ELF3 (Homo sapiens, UniProt P78545 1-371); details: protein: recombinant; tags: N-terminal GST; dsDNA, one strand shown
# T5 sequence: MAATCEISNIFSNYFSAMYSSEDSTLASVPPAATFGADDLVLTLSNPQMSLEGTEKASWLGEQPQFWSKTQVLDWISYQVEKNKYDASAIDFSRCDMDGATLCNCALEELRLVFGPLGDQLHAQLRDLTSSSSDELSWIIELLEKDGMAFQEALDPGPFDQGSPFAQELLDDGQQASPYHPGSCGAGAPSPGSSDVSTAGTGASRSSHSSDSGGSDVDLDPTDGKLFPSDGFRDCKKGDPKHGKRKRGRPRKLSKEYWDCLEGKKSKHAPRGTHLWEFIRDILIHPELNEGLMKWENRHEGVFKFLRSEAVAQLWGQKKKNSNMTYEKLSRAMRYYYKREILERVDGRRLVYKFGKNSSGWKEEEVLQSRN
# Procedure, shortened: as §1
# CRX = CRX (Homo sapiens, UniProt O43186 1-299); details: protein: recombinant; tags: N-terminal GST; dsDNA, one strand shown
# Chain of CRX (O43186 whole entry): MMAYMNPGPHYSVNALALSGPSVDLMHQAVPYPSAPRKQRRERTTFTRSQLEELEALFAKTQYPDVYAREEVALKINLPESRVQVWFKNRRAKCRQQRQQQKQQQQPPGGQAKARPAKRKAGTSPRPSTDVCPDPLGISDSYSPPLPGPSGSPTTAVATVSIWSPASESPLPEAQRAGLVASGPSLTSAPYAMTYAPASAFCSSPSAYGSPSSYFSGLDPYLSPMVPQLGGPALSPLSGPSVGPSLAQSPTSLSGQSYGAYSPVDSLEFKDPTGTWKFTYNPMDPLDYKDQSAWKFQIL
# Procedure, shortened: as §1
# ETV1 = ETV1 (Homo sapiens, UniProt P50549 1-477); details: protein: recombinant; tags: N-terminal GST; dsDNA, one strand shown
# Chain of ETV1 (P50549 whole entry): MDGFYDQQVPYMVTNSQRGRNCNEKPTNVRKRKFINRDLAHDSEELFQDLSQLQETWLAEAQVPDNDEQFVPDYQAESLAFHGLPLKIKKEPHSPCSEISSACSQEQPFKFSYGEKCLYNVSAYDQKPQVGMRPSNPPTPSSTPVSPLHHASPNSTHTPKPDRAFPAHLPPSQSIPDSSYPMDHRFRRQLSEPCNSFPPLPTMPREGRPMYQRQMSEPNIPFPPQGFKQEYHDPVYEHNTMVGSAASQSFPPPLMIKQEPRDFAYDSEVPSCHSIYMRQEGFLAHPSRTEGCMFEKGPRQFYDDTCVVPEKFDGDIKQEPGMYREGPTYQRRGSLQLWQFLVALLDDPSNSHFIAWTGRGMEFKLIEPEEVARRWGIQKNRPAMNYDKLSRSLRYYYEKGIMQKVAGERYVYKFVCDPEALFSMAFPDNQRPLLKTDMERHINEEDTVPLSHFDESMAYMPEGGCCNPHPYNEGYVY
# Procedure, shortened: as §1
sequence,measurement,setting,value
CTCCCC,binding signal,FEV,"1.4 fold enrichment (6-mer frequency, TF over GST control)"
same,binding signal,ETV5,"1.39 fold enrichment (6-mer frequency, TF over GST control)"
same,binding signal,HSF1,"1.14 fold enrichment (6-mer frequency, TF over GST control)"
same,binding signal,SPIC,"1.28 fold enrichment (6-mer frequency, TF over GST control)"
same,binding signal,ELF4,"1.42 fold enrichment (6-mer frequency, TF over GST control)"
same,binding signal,ELK4,"1.38 fold enrichment (6-mer frequency, TF over GST control)"
same,binding signal,ETV2,"1.63 fold enrichment (6-mer frequency, TF over GST control)"
same,binding signal,ELF3,"1.25 fold enrichment (6-mer frequency, TF over GST control)"
same,binding signal,CRX,"1.19 fold enrichment (6-mer frequency, TF over GST control)"
same,binding signal,ETV1,"1.46 fold enrichment (6-mer frequency, TF over GST control)"
